These sequences were tested against BCL11A (assay: pooled miR-30 sensor sort-seq; sequence = guide strand). Conditions: shRNA.

Sequence | sensor-assay potency score (higher = more potent)
TTAATTGTCCTATCTGAGCAGG | -0.599
TATCATTTGATTGTCCACTTGA | 0.591
TTATTTTATACTCAACCTCTGT | -0.873
ATAACAAGTAGAAAGAACCATC | -0.773
TTCACATTTGTAAACGTCCTTC | -0.693
TTGCACTATATTATCCTGCCAA | -0.344
TGAAATTTGAACGTCTTGCCGC | 0.0443
TAGCATAGGAATCAACATGAGT | -0.704
TTGACAACCAAGTAGATCTGGA | 0.0039
TAAAAGACAACATAGAATGTAT | 0.0879
TACTATATAATCTTAAACCTTT | -0.147
TAAACAATCGTCATCCTCTGGC | -0.0288

Reference: the OligoGym collection
